# From the supplement of paper PMC4466140
# Assays:
# Experiment in all cases: SPOT peptide array binding signal intensity (averaged, normalized) (arbitrary units (background-subtracted, floor 0; scale differs between SH3 domains)); higher = stronger binding of the SH3 domain to the peptide
# CaNbp2 = target: CaNbp2
# Summary of the method: (§1)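 Four yeast species supplied the SH3 domains, which were expressed as GST fusions in E. coli BL21(DE3) and purified on glutathione Sepharose. Incubation with cellulose membranes carrying synthetic 15-mer peptides, cysteines exchanged for serines, ran overnight at 4°C at 10 μg/ml in TBS-based blocking buffer. Binding signal is reported as normalized, background-subtracted spot intensity averaged over replicates, in arbitrary units not shared between domains.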
# CaRvs167 = target: CaRvs167
# Summary of the method: as §1
# CaRvs167-3 = target: CaRvs167-3
# Summary of the method: as §1
# CaSho1 = target: CaSho1
# Summary of the method: as §1
# CaSla1-D1-D2 = target: CaSla1-D1-D2
# Summary of the method: as §1
# CaSla1-D3 = target: CaSla1-D3
# Summary of the method: as §1
# ScAbp1 = target: ScAbp1
# Summary of the method: as §1
# ScBbc1 = target: ScBbc1
# Summary of the method: as §1
# ScBem1-D1 = target: ScBem1-D1
# Summary of the method: as §1
# ScBzz1-D1 = target: ScBzz1-D1
# Summary of the method: as §1
# ScBzz1-D2 = target: ScBzz1-D2
# Summary of the method: as §1
# ScCyk3 = target: ScCyk3
# Summary of the method: as §1
# ScFus1 = target: ScFus1
# Summary of the method: as §1
# ScHof1 = target: ScHof1
# Summary of the method: as §1
# ScHse1 = target: ScHse1
# Summary of the method: as §1
# ScLsb1 = target: ScLsb1
# Summary of the method: as §1
# ScLsb2 = target: ScLsb2
# Summary of the method: as §1
# ScLsb3 = target: ScLsb3
# Summary of the method: as §1
# ScLsb4 = target: ScLsb4
# Summary of the method: as §1
# ScMyo3 = target: ScMyo3
# Summary of the method: as §1
# ScMyo5 = target: ScMyo5
# Summary of the method: as §1
# ScNbp2 = target: ScNbp2
# Summary of the method: as §1
# ScPex13 = target: ScPex13
# Summary of the method: as §1
# ScRvs167 = target: ScRvs167
# Summary of the method: as §1
# ScSho1 = target: ScSho1
# Summary of the method: as §1
# ScSla1-D1-D2 = target: ScSla1-D1-D2
# Summary of the method: as §1
# ScSla1-D3 = target: ScSla1-D3
# Summary of the method: as §1
# SpAbp1-D1 = target: SpAbp1-D1
# Summary of the method: as §1
# SpBbc1 = target: SpBbc1
# Summary of the method: as §1
# SpBzz1-D1 = target: SpBzz1-D1
# Summary of the method: as §1
# SpBzz1-D2 = target: SpBzz1-D2
# Summary of the method: as §1
# SpCyk3 = target: SpCyk3
# Summary of the method: as §1
# SpHof1 = target: SpHof1
# Summary of the method: as §1
# SpHof1-2 = target: SpHof1-2
# Summary of the method: as §1
# SpHof1-3 = target: SpHof1-3
# Summary of the method: as §1
# SpHse1 = target: SpHse1
# Summary of the method: as §1
# SpLsb1 = target: SpLsb1
# Summary of the method: as §1
# SpLsb4 = target: SpLsb4
# Summary of the method: as §1
# SpMyo1 = target: SpMyo1
# Summary of the method: as §1
# SpNbp2 = target: SpNbp2
# Summary of the method: as §1
# SpPex13 = target: SpPex13
# Summary of the method: as §1
# SpRvs167 = target: SpRvs167
# Summary of the method: as §1
# SpSla1-D1-D2 = target: SpSla1-D1-D2
# Summary of the method: as §1
# SpSla1-D3 = target: SpSla1-D3
# Summary of the method: as §1
# AgAbp1 = target: AgAbp1
# Summary of the method: as §1
# AgBbc1 = target: AgBbc1
# Summary of the method: as §1
# AgBem1-D1 = target: AgBem1-D1
# Summary of the method: as §1
# AgBzz1-D1 = target: AgBzz1-D1
# Summary of the method: as §1
# AgBzz1-D2 = target: AgBzz1-D2
# Summary of the method: as §1
# AgCyk3 = target: AgCyk3
# Summary of the method: as §1
# AgFus1 = target: AgFus1
# Summary of the method: as §1
# AgHof1 = target: AgHof1
# Summary of the method: as §1
# AgHse1 = target: AgHse1
# Summary of the method: as §1
# AgLsb1 = target: AgLsb1
# Summary of the method: as §1
# AgLsb4 = target: AgLsb4
# Summary of the method: as §1
# AgMyo5 = target: AgMyo5
# Summary of the method: as §1
# AgNbp2 = target: AgNbp2
# Summary of the method: as §1
# AgRvs167 = target: AgRvs167
# Summary of the method: as §1
# AgSho1 = target: AgSho1
# Summary of the method: as §1
# AgSla1-D1-D2 = target: AgSla1-D1-D2
# Summary of the method: as §1
# AgSla1-D3 = target: AgSla1-D3
# Summary of the method: as §1
# CaAbp1-D1 = target: CaAbp1-D1
# Summary of the method: as §1
# CaAbp1-D2 = target: CaAbp1-D2
# Summary of the method: as §1
# CaBbc1 = target: CaBbc1
# Summary of the method: as §1
# CaBem1-D1 = target: CaBem1-D1
# Summary of the method: as §1
# CaBzz1-D1 = target: CaBzz1-D1
# Summary of the method: as §1
# CaBzz1-D2 = target: CaBzz1-D2
# Summary of the method: as §1
# CaCyk3 = target: CaCyk3
# Summary of the method: as §1
# CaFus1 = target: CaFus1
# Summary of the method: as §1
# CaHof1 = target: CaHof1
# Summary of the method: as §1
# CaHse1 = target: CaHse1
# Summary of the method: as §1
# CaLsb1 = target: CaLsb1
# Summary of the method: as §1
# CaLsb4 = target: CaLsb4
# Summary of the method: as §1
# CaMyo5 = target: CaMyo5
# Summary of the method: as §1
binder,measurement,setting,value
VFQFQMPTTPISTKM,SPOT peptide array binding signal intensity,CaNbp2,985
same,SPOT peptide array binding signal intensity,CaRvs167,32.7
same,SPOT peptide array binding signal intensity,CaRvs167-3,4.5
same,SPOT peptide array binding signal intensity,CaSho1,922
same,SPOT peptide array binding signal intensity,CaSla1-D1-D2,404
same,SPOT peptide array binding signal intensity,CaSla1-D3,454
same,SPOT peptide array binding signal intensity,ScAbp1,4
same,SPOT peptide array binding signal intensity,ScBbc1,≤ 0
same,SPOT peptide array binding signal intensity,ScBem1-D1,1
same,SPOT peptide array binding signal intensity,ScBzz1-D1,10
same,SPOT peptide array binding signal intensity,ScBzz1-D2,25
same,SPOT peptide array binding signal intensity,ScCyk3,13
same,SPOT peptide array binding signal intensity,ScFus1,327
same,SPOT peptide array binding signal intensity,ScHof1,≤ 0
same,SPOT peptide array binding signal intensity,ScHse1,254
same,SPOT peptide array binding signal intensity,ScLsb1,46.5
same,SPOT peptide array binding signal intensity,ScLsb2,≤ 0
same,SPOT peptide array binding signal intensity,ScLsb3,282
same,SPOT peptide array binding signal intensity,ScLsb4,124
same,SPOT peptide array binding signal intensity,ScMyo3,20.8
same,SPOT peptide array binding signal intensity,ScMyo5,8
same,SPOT peptide array binding signal intensity,ScNbp2,636
same,SPOT peptide array binding signal intensity,ScPex13,186
same,SPOT peptide array binding signal intensity,ScRvs167,11.8
same,SPOT peptide array binding signal intensity,ScSho1,530
same,SPOT peptide array binding signal intensity,ScSla1-D1-D2,245
same,SPOT peptide array binding signal intensity,ScSla1-D3,228
same,SPOT peptide array binding signal intensity,SpAbp1-D1,21
same,SPOT peptide array binding signal intensity,SpBbc1,2.5
same,SPOT peptide array binding signal intensity,SpBzz1-D1,324
same,SPOT peptide array binding signal intensity,SpBzz1-D2,4.25
same,SPOT peptide array binding signal intensity,SpCyk3,4
same,SPOT peptide array binding signal intensity,SpHof1,52.5
same,SPOT peptide array binding signal intensity,SpHof1-2,36.5
same,SPOT peptide array binding signal intensity,SpHof1-3,18.5
same,SPOT peptide array binding signal intensity,SpHse1,456
same,SPOT peptide array binding signal intensity,SpLsb1,4.5
same,SPOT peptide array binding signal intensity,SpLsb4,349
same,SPOT peptide array binding signal intensity,SpMyo1,85.5
same,SPOT peptide array binding signal intensity,SpNbp2,272
same,SPOT peptide array binding signal intensity,SpPex13,124
same,SPOT peptide array binding signal intensity,SpRvs167,27
same,SPOT peptide array binding signal intensity,SpSla1-D1-D2,3
same,SPOT peptide array binding signal intensity,SpSla1-D3,297
WTQRRGPLVVYAEDN,SPOT peptide array binding signal intensity,AgAbp1,≤ 0
same,SPOT peptide array binding signal intensity,AgBbc1,7
same,SPOT peptide array binding signal intensity,AgBem1-D1,102
same,SPOT peptide array binding signal intensity,AgBzz1-D1,11
same,SPOT peptide array binding signal intensity,AgBzz1-D2,22.5
same,SPOT peptide array binding signal intensity,AgCyk3,0.5
same,SPOT peptide array binding signal intensity,AgFus1,35.5
same,SPOT peptide array binding signal intensity,AgHof1,15.5
same,SPOT peptide array binding signal intensity,AgHse1,20.5
same,SPOT peptide array binding signal intensity,AgLsb1,4
same,SPOT peptide array binding signal intensity,AgLsb4,17.5
same,SPOT peptide array binding signal intensity,AgMyo5,3
same,SPOT peptide array binding signal intensity,AgNbp2,≤ 0
same,SPOT peptide array binding signal intensity,AgRvs167,1.17
same,SPOT peptide array binding signal intensity,AgSho1,4
same,SPOT peptide array binding signal intensity,AgSla1-D1-D2,20
same,SPOT peptide array binding signal intensity,AgSla1-D3,2
same,SPOT peptide array binding signal intensity,CaAbp1-D1,≤ 0
same,SPOT peptide array binding signal intensity,CaAbp1-D2,≤ 0
same,SPOT peptide array binding signal intensity,CaBbc1,27.2
same,SPOT peptide array binding signal intensity,CaBem1-D1,3
same,SPOT peptide array binding signal intensity,CaBzz1-D1,286
same,SPOT peptide array binding signal intensity,CaBzz1-D2,142
same,SPOT peptide array binding signal intensity,CaCyk3,18
same,SPOT peptide array binding signal intensity,CaFus1,190
same,SPOT peptide array binding signal intensity,CaHof1,1.5
same,SPOT peptide array binding signal intensity,CaHse1,6.25
same,SPOT peptide array binding signal intensity,CaLsb1,6.5
same,SPOT peptide array binding signal intensity,CaLsb4,29.5
same,SPOT peptide array binding signal intensity,CaMyo5,26
same,SPOT peptide array binding signal intensity,CaNbp2,44.5
same,SPOT peptide array binding signal intensity,CaRvs167,12.2
same,SPOT peptide array binding signal intensity,CaRvs167-3,3.5
same,SPOT peptide array binding signal intensity,CaSho1,32
same,SPOT peptide array binding signal intensity,CaSla1-D1-D2,≤ 0
same,SPOT peptide array binding signal intensity,CaSla1-D3,0.25
same,SPOT peptide array binding signal intensity,ScAbp1,1
same,SPOT peptide array binding signal intensity,ScBbc1,≤ 0
same,SPOT peptide array binding signal intensity,ScBem1-D1,11.5
same,SPOT peptide array binding signal intensity,ScBzz1-D1,28
same,SPOT peptide array binding signal intensity,ScBzz1-D2,58
same,SPOT peptide array binding signal intensity,ScCyk3,10
same,SPOT peptide array binding signal intensity,ScFus1,28.5
same,SPOT peptide array binding signal intensity,ScHof1,0.5
same,SPOT peptide array binding signal intensity,ScHse1,140
same,SPOT peptide array binding signal intensity,ScLsb1,3.5
same,SPOT peptide array binding signal intensity,ScLsb2,≤ 0
same,SPOT peptide array binding signal intensity,ScLsb3,5
same,SPOT peptide array binding signal intensity,ScLsb4,≤ 0
same,SPOT peptide array binding signal intensity,ScMyo3,16
same,SPOT peptide array binding signal intensity,ScMyo5,9
same,SPOT peptide array binding signal intensity,ScNbp2,1.5
same,SPOT peptide array binding signal intensity,ScPex13,1
same,SPOT peptide array binding signal intensity,ScRvs167,20.8
same,SPOT peptide array binding signal intensity,ScSho1,≤ 0
same,SPOT peptide array binding signal intensity,ScSla1-D1-D2,≤ 0
same,SPOT peptide array binding signal intensity,ScSla1-D3,9
same,SPOT peptide array binding signal intensity,SpAbp1-D1,6
same,SPOT peptide array binding signal intensity,SpBbc1,2.75
same,SPOT peptide array binding signal intensity,SpBzz1-D1,458
